Test results taken from PubChem BioAssay (Tox21).
Inconclusive results are not listed. Activity calls are given as the source filed them. Unless noted, calls follow the shape of the full dose curve.

Tests used:
[1] = Nuclear factor erythroid 2-related factor 2/antioxidant responsive element (Nrf2/ARE) small molecule agonists: qHTS cell viability counter screen in human keratinocytes (AID 1919968; active = well fitted curve in the direction sought with a large enough effect in the repeat runs; an effect the other way counts as inactive or inconclusive; also: nearly all actives have a fitted effect of over 55% in size; also: potency is read from the fitted curve at half-maximal effect)
Outline: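 Cells of the KeratinoSens line were plated at 1,500 per well and left for 5 h before compound transfer from DMSO stocks. After a 23 h incubation (37 C, 5% CO2), CellTiter-Fluor was added. Signal was taken as fluorescence intensity 1 h later.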

[2] = Nuclear factor erythroid 2-related factor 2/antioxidant responsive element (Nrf2/ARE) small molecule agonists: luciferase reporter gene qHTS assay in human keratinocytes (AID 1919969); also: nearly all actives have a fitted effect of over 35% in size; also: potency is read from the fitted curve at half-maximal effect
[3] = target: Gonadotropin-releasing hormone receptor (Homo sapiens) (UniProt P30968); assay: Human gonadotropin-releasing hormone receptor (GnRHR) small molecule agonists, calcium flux assay in GnRHR-HEK293 cells (AID 1920063); also: nearly all actives have a fitted effect of over 35% in size
Chain of Gonadotropin-releasing hormone receptor (Homo sapiens) (P30968 whole entry, looked up): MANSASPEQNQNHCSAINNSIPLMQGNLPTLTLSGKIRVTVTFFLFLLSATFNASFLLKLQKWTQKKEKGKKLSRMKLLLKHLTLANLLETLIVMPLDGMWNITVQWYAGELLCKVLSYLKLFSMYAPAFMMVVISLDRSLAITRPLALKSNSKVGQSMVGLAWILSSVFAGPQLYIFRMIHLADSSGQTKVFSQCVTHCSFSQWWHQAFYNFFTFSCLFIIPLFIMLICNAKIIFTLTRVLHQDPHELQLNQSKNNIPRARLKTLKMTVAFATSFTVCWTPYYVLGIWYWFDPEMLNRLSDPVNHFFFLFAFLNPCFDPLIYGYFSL
Outline: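 Compounds dissolved in DMSO are pin-transferred onto dye-loaded GnRHR-HEK293 cells, which were seeded 18 h before at 37 C/5% CO2. Calcium signal is read as fluorescence intensity at 1 s intervals for 3 min.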

[4] = target: KiSS-1 receptor (Homo sapiens) (UniProt Q969F8); assay: Human kisspeptin (KISS1R) small molecule agonists, calcium flux assay in KISS1R-HEK293 cells (AID 1920064; active = well fitted curve in the direction sought with a large enough effect in the repeat runs; an effect the other way counts as inactive or inconclusive)
Chain of KiSS-1 receptor (Homo sapiens) (Q969F8 whole entry, looked up): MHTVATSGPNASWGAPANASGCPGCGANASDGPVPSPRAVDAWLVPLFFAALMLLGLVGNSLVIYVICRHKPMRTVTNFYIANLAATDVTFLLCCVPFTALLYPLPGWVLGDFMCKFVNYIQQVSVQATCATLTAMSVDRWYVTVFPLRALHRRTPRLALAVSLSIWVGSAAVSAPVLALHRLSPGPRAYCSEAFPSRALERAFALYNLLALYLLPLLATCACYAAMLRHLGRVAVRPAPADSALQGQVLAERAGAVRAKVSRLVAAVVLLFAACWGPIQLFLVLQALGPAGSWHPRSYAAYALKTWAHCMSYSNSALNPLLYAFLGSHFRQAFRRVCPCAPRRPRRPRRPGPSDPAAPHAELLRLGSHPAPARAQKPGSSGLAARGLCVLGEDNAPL
Outline: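 Cell line: HEK293, stable human KISS1R. Dye loading 1 h at 37 C after 18 h culture. Read: kinetic fluorescence, 480/540 nm, 3 min at 1 s intervals.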

[5] = G protein-coupled receptor (GPCR) small molecule agonists, calcium flux assay: HEK293 wild type cell line counter screen (AID 1920065)
Outline: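 Tox21 10K compounds, 15 concentrations each in triplicate, pin-transferred in DMSO onto dye-loaded cells; kinetic read at 480/540 nm for 3 min, 1 s intervals.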

[6] = p53 small molecule agonists, cell-based qHTS assay with human liver microsomes (AID 1963577);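 also: p53 response element beta-lactamase reporter cells with liver microsomes plus NADPH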
Outline: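 HLM-supplemented p53RE-bla reporter assay: 16 h compound exposure at 37 C, microsomes and NADPH each 0.5 mg/mL final, read by fluorescence intensity.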

[7] = p53 small molecule agonists, cell-based qHTS assay with rat liver microsomes (AID 1963578)
Outline: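 Quantitative HTS of the Tox21 10K library: p53RE-bla cells, rat liver microsomes plus NADPH at 0.5 mg/mL final each, 16 h at 37 C, beta-lactamase fluorescence detection.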

[8] = p53 small molecule agonists, cell-based qHTS assay with human liver microsomes: qHTS cell viability counter screen (AID 1963579); also: nearly all actives have a fitted effect of over 45% in size
Outline: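 Viability of p53RE-bla cells is measured as CellTiter-Glo luminescence following a 16 h, 37 C incubation with compound, liver microsomes from human donors and NADPH.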

[9] = p53 small molecule agonists, cell-based qHTS assay with rat liver microsomes: qHTS cell viability counter screen (AID 1963580); also: nearly all actives have a fitted effect of over 45% in size
Outline: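 Cytotoxicity counter screen: intracellular ATP measured by CellTiter-Glo luminescence in the same wells as the beta-lactamase reporter read, on HCT-116 p53RE-bla cells exposed 16 h at 37 C to compounds with rat liver microsomes and NADPH, each 0.5 mg/mL final.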

[10] = p53 small molecule agonists, cell-based qHTS assay: qHTS cell viability counter screen (AID 1963581); also: nearly all actives have a fitted effect of over 45% in size; also: potency is read from the fitted curve at half-maximal effect
Outline: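 ATP content measured by luminescence in HCT-116 p53RE-bla cells treated 16 h at 37 C, same wells as the reporter screen.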

[11] = p53 small molecule agonists, cell-based qHTS assay (AID 1963582; active = well fitted activation curve with a large enough effect in the signal ratio in the repeat runs, not every such curve was filed as active; the % refers to the signal ratio)
Outline: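 16 h compound exposure (37 C) of p53 response element–bla cells, preceded by 5 h recovery at 37 C/5% CO2; read-out via LiveBLAzer B/G FRET substrate, 2 h RT, fluorescence intensity.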

[12] = cAMP Responsive Elements (CRE) small molecule antagonists, cell-based qHTS assay (AID 1963591; active = well fitted inhibition curve with a large enough effect in the signal ratio in the repeat runs, not every such curve was filed as active; the % refers to the signal ratio)
Outline: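 First, CRE-bla HEK293T cells settled 18 h at 37 C. Next, compound and 0.25 uM final NKH477 were applied for 3 h. Last, LiveBLAzer B/G substrate was loaded for 2 h at room temperature.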

[13] = target: Beta-2 adrenergic receptor (Homo sapiens) (UniProt P07550); assay: Adrenergic beta2 receptor (ADRB2) small molecule antagonists, cell-based qHTS assay (AID 1963592); also: nearly all actives have a fitted effect of over 50% in size; also: potency is read from the fitted curve at half-maximal effect; as to activity change, negative = inhibition: series mostly up to about 92 µM
Chain of Beta-2 adrenergic receptor (Homo sapiens) (P07550 whole entry, looked up): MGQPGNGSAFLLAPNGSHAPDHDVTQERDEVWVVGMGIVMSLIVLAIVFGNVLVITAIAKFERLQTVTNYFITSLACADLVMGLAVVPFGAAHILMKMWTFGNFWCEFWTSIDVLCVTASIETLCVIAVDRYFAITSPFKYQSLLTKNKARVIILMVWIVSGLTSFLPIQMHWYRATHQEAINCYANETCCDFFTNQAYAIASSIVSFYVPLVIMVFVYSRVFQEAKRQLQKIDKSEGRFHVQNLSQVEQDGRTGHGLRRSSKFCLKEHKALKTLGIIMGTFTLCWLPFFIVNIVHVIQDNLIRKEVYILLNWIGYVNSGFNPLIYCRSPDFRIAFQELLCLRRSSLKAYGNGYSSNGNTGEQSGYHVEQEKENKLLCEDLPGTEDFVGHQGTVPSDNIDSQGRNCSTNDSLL
Outline: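 Assay format: CHO-ADRB2 cells, 18-20hr seeding at 37C/5% CO2, then compound plus 1nM isoproterenol agonist mix for 0.5hr RT. Homogeneous time-resolved fluorescence cAMP detection after 1hr, expressed as 665/615 nm ratio.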

[14] = target: D(2) dopamine receptor (Homo sapiens) (UniProt P14416); assay: Dopamine D2 receptor (DRD2) small molecule antagonists, cell-based qHTS assay (AID 1963595; active = well fitted inhibition curve with a large enough effect in the signal ratio in the repeat runs, with a control signal flat; the % refers to the signal ratio; also: potency is read from the fitted curve at half-maximal effect)
Chain of D(2) dopamine receptor (Homo sapiens) (P14416 whole entry, looked up): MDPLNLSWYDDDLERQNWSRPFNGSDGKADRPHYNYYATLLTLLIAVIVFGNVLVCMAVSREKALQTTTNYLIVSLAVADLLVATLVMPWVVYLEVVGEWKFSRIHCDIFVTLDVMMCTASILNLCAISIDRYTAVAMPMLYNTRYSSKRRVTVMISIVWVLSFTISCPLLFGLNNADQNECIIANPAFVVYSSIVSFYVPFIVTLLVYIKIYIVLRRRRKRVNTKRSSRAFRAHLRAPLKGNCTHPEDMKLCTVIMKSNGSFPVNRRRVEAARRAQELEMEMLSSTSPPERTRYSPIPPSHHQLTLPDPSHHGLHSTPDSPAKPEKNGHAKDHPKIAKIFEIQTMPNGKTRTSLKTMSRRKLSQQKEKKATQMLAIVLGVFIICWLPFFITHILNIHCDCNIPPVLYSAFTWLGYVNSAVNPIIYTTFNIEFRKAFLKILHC
Outline: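 In this cell-based antagonist screen, compounds act for 10 min at room temperature before a 30 min challenge with 12 nM quinpirole and 200 nM NKH477. cAMP is quantified by HTRF competition in DRD2-HEK293 cells containing 0.1 mM Ro20-1724.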

[15] = target: D(2) dopamine receptor (Homo sapiens) (UniProt P14416); assay: Dopamine D2 receptor (DRD2) small molecule agonists, cell-based qHTS assay (AID 1963594); also: nearly all actives have a fitted effect of over 35% in size; also: potency is read from the fitted curve at half-maximal effect
Outline: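 HEK293 cells stably expressing human DRD2, pre-treated with PDE inhibitor Ro20-1724 (0.1 mM final) and compound 10 min at room temperature, then stimulated with NKH477 (200nM […]) for 30 min. cAMP read by HTRF (665/620 nm).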

[16] = target: Beta-2 adrenergic receptor (Homo sapiens) (UniProt P07550); assay: Adrenergic beta2 receptor (ADRB2) small molecule agonists, cell-based qHTS assay (AID 1963593);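 also: CHO cells stably overexpressing human ADRB2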
Outline: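 CHO cells stably over-expressing ADRB2 were plated overnight at 37C, then dosed with compounds plus a stimulation mix containing 100uM IBMX and 25uM Ro-20-1724 for 0.5hr at room temperature. cAMP was measured by HTRF competition, 1hr.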

[17] = target: 5-hydroxytryptamine receptor 2A (Homo sapiens) (UniProt P28223); assay: 5-hydroxytryptamine receptor 2A (HTR2A) small molecule agonists, cell-based qHTS assay (AID 1963587); also: nearly all actives have a fitted effect of over 30% in size
Chain of 5-hydroxytryptamine receptor 2A (Homo sapiens) (P28223 whole entry, looked up): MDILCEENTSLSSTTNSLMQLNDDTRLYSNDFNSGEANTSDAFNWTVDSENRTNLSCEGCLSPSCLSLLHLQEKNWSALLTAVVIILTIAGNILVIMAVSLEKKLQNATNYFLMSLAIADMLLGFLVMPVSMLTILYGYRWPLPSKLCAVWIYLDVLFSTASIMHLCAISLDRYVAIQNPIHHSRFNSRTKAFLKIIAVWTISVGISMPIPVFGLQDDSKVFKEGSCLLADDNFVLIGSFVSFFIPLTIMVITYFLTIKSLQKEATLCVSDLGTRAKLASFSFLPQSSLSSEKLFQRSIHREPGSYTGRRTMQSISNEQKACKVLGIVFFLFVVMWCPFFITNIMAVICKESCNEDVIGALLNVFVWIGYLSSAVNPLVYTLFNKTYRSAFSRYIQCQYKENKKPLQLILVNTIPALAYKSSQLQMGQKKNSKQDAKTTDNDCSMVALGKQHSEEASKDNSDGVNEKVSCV
Outline: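 CHO cells stably expressing human HTR2A, plated 18 h, loaded with calcium dye 1 h at 37 C. Agonist mode: compounds added and intracellular calcium fluorescence recorded kinetically for 2 min at 1 sec intervals.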

[18] = target: Muscarinic acetylcholine receptor M1 (Homo sapiens) (UniProt P11229); assay: Cholinergic receptor muscarinic 1 (CHRM1) small molecule antagonists, cell-based qHTS assay (AID 1963588); also: nearly all actives have a fitted effect of over 40% in size
Chain of Muscarinic acetylcholine receptor M1 (Homo sapiens) (P11229 whole entry, looked up): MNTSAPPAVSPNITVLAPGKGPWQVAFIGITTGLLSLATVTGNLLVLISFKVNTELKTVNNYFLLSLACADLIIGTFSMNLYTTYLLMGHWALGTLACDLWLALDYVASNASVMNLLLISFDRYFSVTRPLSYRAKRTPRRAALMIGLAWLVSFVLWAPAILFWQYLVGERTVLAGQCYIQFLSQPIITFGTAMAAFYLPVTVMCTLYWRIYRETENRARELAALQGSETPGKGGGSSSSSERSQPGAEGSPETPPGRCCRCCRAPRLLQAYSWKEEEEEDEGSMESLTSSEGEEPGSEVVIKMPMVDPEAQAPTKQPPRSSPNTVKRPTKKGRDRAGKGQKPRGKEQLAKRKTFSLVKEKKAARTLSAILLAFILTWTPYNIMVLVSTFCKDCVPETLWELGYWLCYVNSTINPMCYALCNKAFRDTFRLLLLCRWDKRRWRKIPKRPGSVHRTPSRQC
Outline: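 Compounds were tested at 15 concentrations in three independent runs. Dye-loaded CHRM1-CHO cells were exposed 5 min at room temperature before stimulation by acetylcholine added at 50nM. Intracellular calcium was read kinetically on FDSS for 3 min.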

[19] = target: Muscarinic acetylcholine receptor M1 (Homo sapiens) (UniProt P11229); assay: Cholinergic receptor muscarinic 1 (CHRM1) small molecule agonists, cell-based qHTS assay (AID 1963589); also: nearly all actives have a fitted effect of over 35% in size
Outline: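 Homogeneous fluorescence calcium flux, agonist mode. Human M1-expressing CHO cells; compound dosed at 15 concentrations, three independent runs; signal sampled every 1 sec.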

[20] = cAMP Responsive Elements (CRE) small molecule agonists, cell-based qHTS assay (AID 1963590)
Outline: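 HEK 293T cells stably bearing CRE-bla were plated at 2,000 cells per well and rested 18 h. Compounds, positive controls or DMSO were added for 3 h at 37 C. LiveBLAzer B/G substrate was then loaded for 2 h at room temperature.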
% is scaled to controls: 0 for no effect and ±100 for the full control effect.

CN1C[C@@H]2C[C@H]1CN2c1cc2c(cc1F)c(=O)c(C(=O)O)cn2C1CC1
inactive: activity change, negative = cytotoxicity [1] -0.599% [at 19 µM] | activity, positive = activation [2] -6.17% [at 19 µM] | activity change [3] -0.0937% [at 11.8 µM, stronger effect = higher value] | activation [4] -1.39% [at 15.8 µM] | activation [5] 0.573% [at 11.8 µM] | activation [6] 9.29% [at 13.5 µM] | activation [7] 1.2% [at 13.6 µM] | activity change, negative = cytotoxicity [8] 13.7% [at 13.5 µM] | activity change, negative = cytotoxicity [9] 4.47% [at 13.5 µM] | activity change, negative = cytotoxicity [10] 10.7% [at 13.5 µM] | activation [11] 6.22% [at 13.5 µM] | activity change, negative = inhibition [12] 13.7% [at 18.9 µM] | activity change, negative = inhibition [13] -1.81% [at 19 µM] | activity change, negative = inhibition [14] -0.654% [at 18.9 µM]

CC(C)NCC(O)c1ccc(NS(C)(=O)=O)cc1 (stereo unspecified)
inactive: Potency [1] | Potency [2] | Potency [3] | outcome [4] | outcome [5] | Potency [6] | Potency [7] | Potency [8] | Potency [9] | Potency [10] | Potency [11] | Potency [12] | Potency [15] | Potency [14]

CCOC(=O)C1=C(C)NC(C)=C(C(=O)OC)C1c1cccc([N+](=O)[O-])c1 (stereo unspecified)
inactive: Potency [1] | Potency [2] | Potency [3] | outcome [4] | outcome [5] | Potency [6] | Potency [7] | Potency [8] | Potency [9] | Potency [10] | Potency [11] | Potency [12] | Potency [13] | Potency [15] | Potency [14]

NCCCC[C@H](N[C@@H](CCc1ccccc1)C(=O)O)C(=O)N1CCC[C@H]1C(=O)O
inactive: Potency [1] | Potency [2] | Potency [3] | outcome [4] | outcome [5] | Potency [6] | Potency [7] | Potency [8] | Potency [9] | Potency [10] | Potency [11] | Potency [12] | Potency [13] | Potency [16] | Potency [15] | Potency [14]

COc1cc(N)c(Cl)cc1C(=O)NC1CCN(CCCOc2ccc(F)cc2)CC1OC (stereo unspecified)
active: Potency [13] 23.7 µM | Potency [14] 11.9 µM
inactive: Potency [1] | Potency [2] | Potency [3] | outcome [4] | outcome [5] | Potency [6] | Potency [7] | Potency [8] | Potency [9] | Potency [10] | Potency [11] | Potency [12] | Potency [15]

CN1C[C@H](C(=O)N[C@]2(C)O[C@@]3(O)[C@@H]4CCCN4C(=O)[C@H](Cc4ccccc4)N3C2=O)C[C@@H]2c3cccc4[nH]cc(c34)C[C@H]21
inactive: Potency [1] | Potency [2] | Potency [3] | outcome [4] | outcome [5] | Potency [6] | Potency [7] | Potency [8] | Potency [9] | Potency [10] | Potency [11]
active: Potency [15] 0.022 µM

CC1COc2c(N3CCN(C)CC3)c(F)cc3c(=O)c(C(=O)O)cn1c23 (stereo unspecified)
inactive: Potency [1] | Potency [2] | Potency [3] | outcome [4] | outcome [5] | Potency [6] | Potency [7] | Potency [8] | Potency [9] | Potency [10] | Potency [11] | Potency [12] | Potency [14]

C[C@@H]1[C@H](O)[C@@H](C)/C=C/C=C\C=C\C=C\C=C\C=C\C=C\[C@H](O[C@@H]2O[C@H](C)[C@@H](O)[C@H](N)[C@@H]2O)C[C@@H]2O[C@](O)(C[C@@H](O)C[C@@H](O)[C@H](O)CC[C@@H](O)C[C@@H](O)CC(=O)O[C@H]1C)C[C@H](O)[C@H]2C(=O)O (stereo in doubt)
active: Potency [2] 68.6 µM
inactive: Potency [1] | Potency [3] | outcome [4] | outcome [5] | Potency [6] | Potency [7] | Potency [8] | Potency [9] | Potency [10] | Potency [11] | Potency [13] | Potency [16] | Potency [15] | Potency [14]

COCCOC(=O)C1=C(C)NC(C)=C(C(=O)OC(C)C)C1c1cccc([N+](=O)[O-])c1 (stereo unspecified)
inactive: Potency [1] | Potency [2] | Potency [3] | outcome [4] | outcome [5] | Potency [6] | Potency [7] | Potency [8] | Potency [9] | Potency [10] | Potency [11] | Potency [15]

Cc1c(C2(c3cc(Br)c(O)c(Br)c3C)OS(=O)(=O)c3ccccc32)cc(Br)c(O)c1Br
inactive: Potency [2] | Potency [3] | outcome [4] | outcome [5] | Potency [6] | Potency [7] | Potency [8] | Potency [9] | Potency [17] | Potency [18] | Potency [19] | Potency [20] | Potency [12]
active: Potency [1] 21 µM | Potency [10] 22.3 µM
